# Data published in the supplement of paper PMC6555819.
# Test system: PPARg homodimer (NR concentration 180 nM)
# Assay: PBM binding z-score (relative to random genomic background probes); higher = stronger binding; sequences stand for … in GC…GCGATTGACAGCGTAGAATGAAGG
# Summary of the method: (§1)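 Binding z-scores take random background probes as their reference. They come from custom Agilent 4×180K protein-binding microarrays incubated 1 h with ligand-free nuclear receptor dimers, with antibodies against each partner (one per run) detecting binding. Scanned fluorescence was regression-normalized.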
row,Sequence,PBM binding z-score
1,TTACCAAGATGAGCTGAGGTCGTTGATCCAACTC,0.0396
2,CCTTACGGGTCAAGGTTATAGCGCGGGTGGTACG,1.9
3,TAGTCTAGGTCATGGGCCAGTATACCACGCGAAC,2.49
4,ATCTCTAGGTAAAAGTTCAGTCAATCCCGAGGAT,1.74
5,AGTCAAAGTTCACTAGGGAACGTAAGATTCAGCT,2.24
6,CGTCCAAGGTCATAGAAGGTCAGTGAAGACAGAT,2.94
7,CCAGACAGGTGACAGGTAACTCAGTCTGGTACGC,0.536
8,CTCGAAAGGTCGTGCTCACGTGAGTATACCAAAC,1.35
9,TTACCAAGGTGAGCAGAGGTCGTTGATCCAACTC,0.497
10,ATGTCTAGGTAAAGTTCAGTGAAAGATCGATAGA,1.69
11,CCGACTGGGGCACAAAGGTTACCATACCATCCGG,0.929
12,TATACAGGGTCAAAGGCCAGCGTACGAATGTCGA,3.54
13,CCTACTGGGCAATTCAGAGGTCATTGATCATATG,2.09
14,ACTATTAGTTGACTTGGGGCAACCGATACGACGC,0.367
15,CCGACTTGGGCAGAAAGGTTACCATACCATCCGG,0.811
16,GCTAGCACGCCATTTGGGTCACTCAATGACGGGC,-0.0391
17,TCGAGTAGGTTAGGGGCATTCAAAATGGCGTCGA,0.857
18,CCTCGGAGGACAGAAGGTCAGAGCCGTCCGCTTT,1.7

# Test system: PXR:RXRa (NR concentration 270 nM, RXRa partner concentration 90 nM)
# Assay: as above
# Summary of the method: as §1
row,Sequence,PBM binding z-score
1,CAAACTAGCTCAAAGGTCAAAGTCGAGCCAACCA,5.37
2,GGAACGAGGGCAAGTCGATAGCAGAGTTTGATGG,0.167
3,CAGCGTAGGTCAGGGCCAGTATAGGAGGAACGTT,0.605
4,TATTGTAGATCAACAGGAGGTTAAGAAAGATCGA,0.93
5,CAGCCTAGGTCAGGGCCAATATAGGAGGAACGTT,0.404
6,CTCGAAAAGTCGTGCTCAGGTGAGTATACCAAAC,0.0376
7,GCGATTGGGGCAAAGCAGGTTACCATAAGGTTGG,0.707
8,TCGTGTAGATCAACAGGAGGTTAAGAAAGATCGA,0.488
9,CCTATTAGTTTACCATAAGGGCAACCGAAGCTCG,0.681
10,GCTAGTCGGTCAGTAAAAGGTCACACACCGGTCG,5.25
11,TCTATTAGTTGAACGGCAACCGACGAGTCCGTTT,0.661
12,ATCTCTAAGTAACAAGTTCAGTGAAAGAGAGGAC,1.63
13,GCTAGTTGGTCAGTAAAAGGTCCCACACCGGTCG,-0.35
14,TCATATAGGTAAACGGTGAAAGTCGGTGTGGTAA,0.39
15,ACTAGTTGGTCAGCTGAGGTCACATACAATTCGG,5.26
16,CGTCCAAGGTCATAGGAGGTCAGTGAGGACAGAT,6.88
17,TCATATAGGTAAATGCTAGGTGAAAGTGCGATCT,0.653
18,TCCAGTAGGTTAGGGGCATTCAGAATGGCGTCGA,0.69
19,CTCGAAAGGTCGTGCTCAGGTGAGTAGACCAAAC,3.11
20,CCTAGTAGGTCAGGAGGTCACACACCGGATATGA,4.94

row,Sequence,PBM binding z-score
1,CAAACTAGGTCACGAAAGTTCAAAGTCGAATGAC,7.11
2,TCTTGTAGATCAAGGGTTAAGAAAGCCGAAGCCT,0.471
3,TTACCAAGATGAGCTGAGGTCGTTGATCCAACTC,1.87
4,CCTTACGGGTCAAGGTTATAGCGCGGGTGGTACG,3.27
5,TAGTCTAGGTCATGGGCCAGTATACCACGCGAAC,1.57
6,ATCTCTAGGTAAAAGTTCAGTCAATCCCGAGGAT,2.36
7,AGTCAAAGTTCACTAGGGAACGTAAGATTCAGCT,3.94
8,CGTCCAAGGTCATAGAAGGTCAGTGAAGACAGAT,6.39
9,CCAGACAGGTGACAGGTAACTCAGTCTGGTACGC,-0.209
10,CTCGAAAGGTCGTGCTCACGTGAGTATACCAAAC,2.86
11,TTACCAAGGTGAGCAGAGGTCGTTGATCCAACTC,4.23
12,ATGTCTAGGTAAAGTTCAGTGAAAGATCGATAGA,2.12
13,CCGACTGGGGCACAAAGGTTACCATACCATCCGG,1.58
14,TATACAGGGTCAAAGGCCAGCGTACGAATGTCGA,4.34
15,CCTACTGGGCAATTCAGAGGTCATTGATCATATG,4.71
16,ACTATTAGTTGACTTGGGGCAACCGATACGACGC,0.156
17,CCGACTTGGGCAGAAAGGTTACCATACCATCCGG,0.592
18,GCTAGCACGCCATTTGGGTCACTCAATGACGGGC,0.0907
19,TCGAGTAGGTTAGGGGCATTCAAAATGGCGTCGA,0.792
20,CCTCGGAGGACAGAAGGTCAGAGCCGTCCGCTTT,1.78

# Test system: PXR homodimer (NR concentration 270 nM)
# Assay: as above
# Summary of the method: as §1
row,Sequence,PBM binding z-score
1,CAAACTAGCTCAAAGGTCAAAGTCGAGCCAACCA,1.71
2,GGAACGAGGGCAAGTCGATAGCAGAGTTTGATGG,0.469
3,CAGCGTAGGTCAGGGCCAGTATAGGAGGAACGTT,-0.644
4,TATTGTAGATCAACAGGAGGTTAAGAAAGATCGA,0.0451
5,CAGCCTAGGTCAGGGCCAATATAGGAGGAACGTT,-0.114
6,CTCGAAAAGTCGTGCTCAGGTGAGTATACCAAAC,0.0183
7,GCGATTGGGGCAAAGCAGGTTACCATAAGGTTGG,-0.215
8,TCGTGTAGATCAACAGGAGGTTAAGAAAGATCGA,-0.663
9,CCTATTAGTTTACCATAAGGGCAACCGAAGCTCG,1.08
10,GCTAGTCGGTCAGTAAAAGGTCACACACCGGTCG,1.05
11,TCTATTAGTTGAACGGCAACCGACGAGTCCGTTT,0.768
12,ATCTCTAAGTAACAAGTTCAGTGAAAGAGAGGAC,1.97
13,GCTAGTTGGTCAGTAAAAGGTCCCACACCGGTCG,-0.579
14,TCATATAGGTAAACGGTGAAAGTCGGTGTGGTAA,0.405
15,ACTAGTTGGTCAGCTGAGGTCACATACAATTCGG,1.85
16,CGTCCAAGGTCATAGGAGGTCAGTGAGGACAGAT,11.7
17,TCATATAGGTAAATGCTAGGTGAAAGTGCGATCT,0.401
18,TCCAGTAGGTTAGGGGCATTCAGAATGGCGTCGA,0.251
19,CTCGAAAGGTCGTGCTCAGGTGAGTAGACCAAAC,-0.191
20,CCTAGTAGGTCAGGAGGTCACACACCGGATATGA,1.33

row,Sequence,PBM binding z-score
1,CAAACTAGGTCACGAAAGTTCAAAGTCGAATGAC,8.3
2,TCTTGTAGATCAAGGGTTAAGAAAGCCGAAGCCT,-0.23
3,TTACCAAGATGAGCTGAGGTCGTTGATCCAACTC,0.628
4,CCTTACGGGTCAAGGTTATAGCGCGGGTGGTACG,-0.0779
5,TAGTCTAGGTCATGGGCCAGTATACCACGCGAAC,0.209
6,ATCTCTAGGTAAAAGTTCAGTCAATCCCGAGGAT,2.13
7,AGTCAAAGTTCACTAGGGAACGTAAGATTCAGCT,2.56
8,CGTCCAAGGTCATAGAAGGTCAGTGAAGACAGAT,3.15
9,CCAGACAGGTGACAGGTAACTCAGTCTGGTACGC,0.203
10,CTCGAAAGGTCGTGCTCACGTGAGTATACCAAAC,-0.121
11,TTACCAAGGTGAGCAGAGGTCGTTGATCCAACTC,-0.112
12,ATGTCTAGGTAAAGTTCAGTGAAAGATCGATAGA,1.98
13,CCGACTGGGGCACAAAGGTTACCATACCATCCGG,0.126
14,TATACAGGGTCAAAGGCCAGCGTACGAATGTCGA,0.322
15,CCTACTGGGCAATTCAGAGGTCATTGATCATATG,2.44
16,ACTATTAGTTGACTTGGGGCAACCGATACGACGC,0.385
17,CCGACTTGGGCAGAAAGGTTACCATACCATCCGG,-0.331
18,GCTAGCACGCCATTTGGGTCACTCAATGACGGGC,-0.533
19,TCGAGTAGGTTAGGGGCATTCAAAATGGCGTCGA,0.65
20,CCTCGGAGGACAGAAGGTCAGAGCCGTCCGCTTT,-0.366
